This passage reports inhibition results from PubChem BioAssay AID1209 (Sanford-Burnham Center for Chemical Genomics, 2008).

Molecules are shown by their SMILES. Hit rate of the full screen: of about 190,000 compounds, about 810 (0.43%) were called active. The sample as a whole holds a higher share of actives than the screen did. A number with no mark means an inactive call. Cut-off read from the data, not from the text of the source: active = inhibition above about 50%; inactive = the rest.

The target of the assay is Mannose-6-phosphate isomerase (Homo sapiens) (UniProt P34949). Description: MPI enzyme activity inhibition – biochemical, fluorescence intensity, coupled assay, primary screen (AID 1209).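 Note: plate controls were DMSO vehicle for no effect and wells lacking substrate for full effect.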 The conditions noted are these: purified PMI enzyme, at 20 µM, stronger effect = higher value.
Chain of Mannose-6-phosphate isomerase (Homo sapiens) (P34949 whole entry, looked up): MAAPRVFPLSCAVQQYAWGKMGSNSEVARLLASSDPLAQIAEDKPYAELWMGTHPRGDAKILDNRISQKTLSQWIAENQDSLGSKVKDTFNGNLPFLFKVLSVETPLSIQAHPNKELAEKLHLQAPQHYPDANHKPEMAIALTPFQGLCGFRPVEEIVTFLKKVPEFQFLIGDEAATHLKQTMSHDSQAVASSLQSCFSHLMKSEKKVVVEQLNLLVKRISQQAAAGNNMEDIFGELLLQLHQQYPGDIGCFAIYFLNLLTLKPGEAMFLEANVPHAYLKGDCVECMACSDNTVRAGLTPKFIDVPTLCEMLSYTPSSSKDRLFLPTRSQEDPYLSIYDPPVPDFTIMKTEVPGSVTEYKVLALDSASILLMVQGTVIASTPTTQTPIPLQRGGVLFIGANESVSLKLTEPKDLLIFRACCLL
Usually inhibition stands for the change of the read-out against control, counted positive when it falls. For the compound `COc1cc(C2CC(=O)N3CN(Cc4ccccc4)CSC3=C2C#N)ccc1OCc1ccccc1` (stereo not drawn), the inhibition is 45.4%.
Next, `COc1ccc(N2CCC(CNC(=S)Nc3cccc(OC)c3)C2)cc1` (stereo not drawn): 29.7%.
On to `Cc1cc(C)n(-c2nc3ccccc3n3cnnc23)n1`, for which the inhibition is -2.9%.
Next, `CCN(C(=O)c1cc2cccc(OC)c2oc1=O)C1CCCCC1`: -7.8%.
To `C/C(=N\O)C(=O)C(CN1CCCCC1)CN1CCCCC1` belongs 52.4% (active); to `Nc1ccc(Cc2ccc(N)c(O)c2)cc1O`, 5.5%.
Next, `O=C(CSc1ccc([N+](=O)[O-])cc1)Nc1cccc(S(=O)(=O)Nc2ccccc2F)c1`: 62.2% (active); `Cc1nn(C(C)CC(=O)O)c(C)c1Br` (stereo not drawn): -0.1%; `O=C(NC(NC(=O)c1ccccc1)c1ccccc1)c1ccccc1`: -8.6%.
With `CC(C)CCCNc1nc(N2CCOCC2)nc(N2CCOCC2)n1`, the inhibition was 3.3%.
Consider `CC(C)C(C)NC(=O)COC(=O)c1cccc(C(=O)OCC(=O)NC(C)C(C)C)n1` (stereo not drawn), for which the inhibition is 21.9%.
As to `Cc1sc(NC(=O)c2ccccc2)c(C(=O)NC(C)C)c1C`, the inhibition was 2.2%.
To `Cc1nn(C2CCS(=O)(=O)C2)c(Cl)c1/C=C/C(=O)OCC(=O)Nc1ccccc1[N+](=O)[O-]` (stereo not drawn) belongs 18.2%; to `CCOC(=O)c1sc(NC(=O)c2ccncc2)c(C#N)c1C`, 49.3%.
Next, `Oc1ccc(/C=N/Nc2cc(N3CCOCC3)nc(N3CCOCC3)n2)cc1O`: 76.8% (active); `Cc1ccc(-n2nc3c4c(cccc4c2=O)-c2ccccc2-3)cc1`: 14.2%.
Take `COC(=O)c1cc(-c2ccccc2)n[nH]1`: the inhibition was 7.7%.
With `Cc1ccc(SCC(=O)NC(=O)NCc2ccco2)cc1C`, the inhibition was -3.3%.
For `Cc1ccc(NC(=S)C2=C(O)c3sccc3N(C)S2(=O)=O)cc1`, the inhibition was 56.1% (active).
To `O=C(CCS(=O)(=O)c1ccccc1)N1CCOCC1` belongs -8.2%; to `C=CCn1c(SCC(=O)N2CCCCC2)nnc1-c1ccncc1`, -1.3%.
To `Cc1cccc(NC(=O)CC2S/C(=N/c3nccs3)N(C)C2=O)c1` (stereo not drawn) belongs -1.9%; to `O=C(CSc1n[nH]c(-c2cccs2)n1)N1CCN(S(=O)(=O)c2ccccc2)CC1`, 8.5%; to `CCCOc1ccc(C2NC(=S)NC(C)=C2C(=O)c2ccccc2)cc1OC` (stereo not drawn), -34.6%.
Next, `O=C(OCc1cc2ccccc2[nH]c1=O)C1CCCCC1`: -2.3%.
Take `COc1cc(CNc2ccc(N3CCCC3)cc2)cc(Cl)c1OC`: the inhibition is 76.9% (active).
Next, `CCOC(=O)C1CCN(C(=O)CC(C)c2ccccc2)CC1` (stereo not drawn): -0.6%; `CCC[n+]1c(C)sc2c3c(ccc21)CCCC3`: 22.9%.
Next, `CC(=O)Nc1ccc(C2=NN(Cc3nnc(-c4ccccc4)o3)C(=O)SC2)cc1`: 2.2%; `Cc1ccccc1-n1nnnc1SCc1ncc(-c2ccccc2)o1`: 5.3%.
To `COc1ccc(-n2c(=S)[nH]c3sc4c(c3c2=O)CCc2ccccc2-4)cc1` belongs 57.8% (active); to `CC(C)(Cc1ccc(O)cc1)NC(=O)CC(=O)N=Nc1c(O)[nH]c2ccc(Br)cc12`, 1.3%; to `O=C(N/C(=C\c1cccnc1)C(=O)N1CCOCC1)c1ccco1`, -15.9%.
As for `O=C1NC(=Nc2ccccc2)c2ccc([N+](=O)[O-])cc21`, the inhibition was 28.5%.
Next, `CCOC(=O)C1=C(C)NC(=O)CC1c1cc2c(cc1Br)OCO2` (stereo not drawn): 1.2%; `Cc1nn(Cc2cccc(C(=O)N3N=C(C(F)F)CC3(O)C(F)F)c2)c(C)c1[N+](=O)[O-]` (stereo not drawn): -1.8%.
To `COc1ccc2c(c1)CCc1sc(NC(=O)c3ccc(C)cc3)nc1-2` belongs 19.4%; to `CCOc1ccc(C2CC(c3cccc(C)c3)n3ncnc3N2)cc1` (stereo not drawn), 2.6%; to `O=C(COc1ccc(Cl)cc1)NCc1nnc(SCC(=O)N2CCCCCC2)o1`, 3.1%.
To `CC(NC(=O)c1sc2cc([N+](=O)[O-])ccc2c1Cl)C(C)(C)C` (stereo not drawn) belongs 57.2% (active); to `CCC(C)CCCCNC1=NCCS1` (stereo not drawn), -16.3%.
Consider `Cc1nnc(NC(=O)c2ccc3ccccc3n2)s1`, for which the inhibition was -23.8%.
To `Cc1cccnc1NCc1ccc(O)c2ncccc12` belongs 48.4%; to `COCC(=O)N(C)c1nnc(-c2ccccn2)s1`, 102% (active).
Next, `Cc1ccc(S(=O)(=O)N2CCCC(C(=O)NCc3cccnc3)C2)cc1Cl` (stereo not drawn): 12.2%; `CN1CCN(c2ccc(NC(=O)c3ccc(-c4ccc(Br)cc4)o3)cc2)CC1`: -0.8%; `COc1ccc2c(c1O)-c1ccccc1CCN(C)C2`: -0.5%.
Consider `CCc1ccc(NC(=S)Nc2ccc(S(=O)(=O)Nc3ncccn3)cc2)cc1`, for which the inhibition was -1.7%.
To `O=C(c1ccc(F)cc1)N1CCN2C(=O)c3ccccc3C12c1ccc(Cl)cc1` (stereo not drawn) belongs 8.3%; to `O=C(O)CC(NC(=O)COc1ccc(Cl)cc1Cl)C(=O)O` (stereo not drawn), 4.9%; to `CNC[C@H](O)c1cccc(O)c1`, -1.6%.
To `O=C(NC1CCCCCC1)C(=S)N1CCOCC1` belongs 61.8% (active); to `Cc1cc(N/N=C\c2ccccc2)nc(-c2ccccc2O)n1`, 17.7%; to `O=C(CSc1nc2ccccc2o1)NCC(=O)c1ccccc1`, 10.6%.
Next, `Oc1ccc(/C=N/NC(=S)Nc2cccnc2)c(O)c1`: -1.2%.
For `Cc1cc([N+](=O)[O-])c(C)cc1-c1ccc(/C=N/NC(=O)c2cccnc2)o1`, the inhibition is 8.6%.
For the compound `CCn1c(C)c(CS(=O)(=O)c2ccccc2)[nH]c1=O`, the inhibition is 85.5% (active).
Next, `CCn1c(SCC(=O)N/N=C/c2ccc(OC)c(OC)c2)nc2ccccc21`: 8.4%.
Next, `O=c1c(C/C=C/c2ccccc2)c(O)ccn1Cc1ccc(Cl)cc1Cl`: 13.5%; `CC(=O)NC1=NN(C(C)=O)C(c2ccccc2)S1` (stereo not drawn): 10.4%.
Next, `O=C(O)c1nn(-c2ccccc2)c(-c2ccccc2)c1C(=O)c1ccccc1`: -12.5%.
As for `CCOC(=O)C1(CCOC)CCN(Cc2ccccc2-c2ccco2)CC1`, the inhibition is 3.5%.
Next, `CCOC(=O)c1c(C)nc2ccc(C)cn12`: -2.7%.
For the compound `O=C(c1cc(Cl)ccc1[N+](=O)[O-])N1CCc2ccccc2C1`, the inhibition is 7.8%.
To `O=C(O)/C=C/C(=O)Nc1ccc(SC(F)(F)F)cc1` belongs -22.4%; to `O=C(O)Cc1c(C(=O)O)nnn1-c1cccc(C(F)(F)F)c1`, -2.9%; to `COC(=O)C1=C(C)N(Cc2ccco2)C(=O)/C1=C\c1ccc(N(C)C)cc1`, 63.9% (active).
To `CCc1c(C)sc(NC(=O)C2CC2c2ccccc2)c1C(N)=O` (stereo not drawn) belongs 7.7%.
To `CCn1c(=Nc2ccc(N3CCOCC3)cc2)ccc2ccccc21` belongs 6%; to `CCOC(=O)c1c(N)sc(C(=O)OC)c1C`, -6.6%; to `O=C1c2ccccc2C(=O)N1CN(C(=O)c1ccccc1[N+](=O)[O-])c1ccc(F)cc1`, 13.9%.
As to `O=c1c(-c2ccccc2)c(O)nc2ccccn12`, the inhibition was 4.9%.
Next, `C=CCOc1c(Cl)cc(CNc2ccc3[nH]c(=O)[nH]c3c2)cc1OC`: 26.3%; `CC(C)c1ccc(S(=O)(=O)/N=C2/C=C(Sc3ncn[nH]3)C(=O)c3ccccc32)cc1`: 95.1% (active).
Next, `CCOC(=O)c1c(NCC2CCCO2)c2ccccc2[nH]c1=O` (stereo not drawn): -8.8%; `CCOC(=O)c1nn(-c2ccc(OC)cc2)c(=O)c2c(N)scc12`: 46.8%; `COC(=O)c1ccc2c(=O)n(-c3ccccc3F)c(=S)[nH]c2c1`: -15.3%.
To `OC1(c2ccc(F)cc2)CCN(Cc2ccccc2)C1` (stereo not drawn) belongs -8.8%.
For `Cc1cc(OCC(=O)NCc2ccncc2)ccc1Cl`, the inhibition was 1%.
Take `Cc1ccc(NS(=O)(=O)c2cc(C(=O)O)ccc2Cl)c(C)c1`: the inhibition is -31.1%.
To `N#CC1=C2SCN(Cc3ccco3)CN2C(=O)CC1c1cccc2ccccc12` (stereo not drawn) belongs 55% (active); to `CCOc1cc(CNc2ccc(N3CCOCC3)cc2)cc(Br)c1OCC`, 6.4%; to `C=CCN1C(=O)/C(=C/c2ccc(OC(C)=O)c(OCC)c2[N+](=O)[O-])SC1=S`, 41.3%.
To `CCOC(=O)c1ccc(-n2c(N)c(C(=O)NCC3CCCO3)sc2=S)cc1` (stereo not drawn) belongs 31.5%; to `C[n+]1ccc(/C=C/c2ccccc2O)c2ccccc21`, 12.3%; to `O=c1c2ccccc2sn1-c1cc(S(=O)(=O)N2CCOCC2)ccc1N1CCOCC1`, 104% (active).
To `Cc1cc(C)nc(N2CCCC(C(=O)Nc3nnc(C)s3)C2)n1` (stereo not drawn) belongs -13.6%; to `Oc1cccc(/C=N/Nc2cc(N3CCCC3)nc(N3CCCC3)n2)c1`, 41.2%; to `Cc1ccc(NC(=O)c2ccc(Br)o2)cc1S(=O)(=O)N(C)C`, -19%.
Turning to `O=[N+]([O-])c1ccc(-c2cn(-c3ccccc3)c(=S)[nH]2)cc1`, the inhibition is -1.9%.
To `O=C1NC(=O)C(Nc2cccc3ccccc23)S1` (stereo not drawn) belongs -0.5%; to `C/C(CC(=O)N1CCN(C=O)CC1)=N\NC(=O)c1ccc(Cl)cc1`, -0.6%.
Next, `O=C(O)/C=C/C(=O)c1ccc2c(c1)NC(=O)CO2`: 64.4% (active); `Cc1cc(C)nc(-n2nc(C)cc2NC(=O)c2cccc(S(=O)(=O)N3CCCCC3)c2)n1`: 15.9%.
As to `COc1ccccc1/C=N/Nc1nncc2ccccc12`, the inhibition was 2.9%.
To `CCOc1ccc(OCC)c(NC(=O)CN2CCN(CC)CC2)c1` belongs 57.9% (active); to `Cn1ccnc1Sc1cc(NCCCO)c([N+](=O)[O-])c2nonc12`, -0.6%; to `COC(=O)c1nc2ccc(N3CCOCC3)cc2c(C)c1C(=O)OC`, 23.5%.
Next, `CN(C)c1ccc(C(=S)NCc2ccco2)cc1`: 50.7% (active).
To `O=C(COC(=O)c1ccc(Cl)nc1)c1ccc2c(c1)OCCO2` belongs -10.6%; to `COc1cccc(/C=N/NC(=O)c2ccccc2)c1OS(=O)(=O)c1ccccc1`, 2.4%.
`Cc1ccc(NC(=O)N(CCCN2CCOCC2)Cc2cccnc2)cc1C`: the inhibition is -1.1%.
Next, `Cc1cc([N+](=O)[O-])nn1CC(=O)Nc1sc2c(c1C(N)=O)CCCC2`: 10.8%.
